Reference: PubChem BioAssay (NCATS)
Values without a mark were called inactive. Results filed as inconclusive are left out. Where a call stands in place of a potency, no number is given. Active and inactive are the calls of the source. The call rests on the fitted dose curve; in most records, active means well fitted curve in the direction sought with a large enough effect; inconclusive means small, poorly fitted or top-dose-only effect, or another doubt; inactive means no such curve, though single readings can be large; an effect the other way counts as inactive or inconclusive.

Assays:
[1] = qHTS for compounds that reverse cellular toxicity of Amyloid beta (A-beta) peptide in yeast: LOPAC Validation Assay (AID 720559); settings: yeast expressing A-beta; series mostly up to 46.1 µM
Procedure, shortened: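 Yeast cells expressing toxic A-beta were combined with pinned compounds in growth medium and incubated 48 hr at 30 C. Growth was read as absorbance at 600 nm and normalized to DMSO and to an equimolar FeCl3/clioquinol positive control.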

[2] = qHTS for Activators of Parkin Expression: LOPAC Validation Assay (NLuc Reporter) (AID 720572); settings: Parkin promoter NanoLuc reporter cells, luminescence; series mostly up to 46.1 µM
Procedure, shortened: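 Neuronal cells with a Parkin promoter-driven FLuc/NLuc coincidence reporter were treated 24 h at 37 C in 7-point dose response (LOPAC). NLuc luminescence read after FLuc; signals normalized to DMSO and positive control (100%).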

[3] = qHTS for Activators of Parkin Expression: LOPAC Validation Assay (FLuc Reporter) (AID 720573); settings: Cell line, PRKN promoter firefly luciferase reporter, vehicle wells = 0, positive control = 100%; series mostly up to 46.1 µM
Procedure, shortened: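 Neuronal cell line stably carrying FLuc/NLuc coincidence reporter under Parkin promoter; cells plated 24 h, then compounds added in 7-point dose response for 24 h at 37 C. FLuc luminescence read; normalized to DMSO and positive control (100%).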

[4] = target: T1, Hexokinase-4 (Homo sapiens) + Glucokinase regulatory protein (Homo sapiens) (UniProt P35557+Q14397); test: qHTS assay for inhibitors of recombinant human GCK-GKRP interaction: Diaphorase-coupled assay (AID 743205); settings: G6PDH/diaphorase resorufin fluorescence; series mostly up to 57.5 µM
T1 sequence (P35557 whole entry, looked up): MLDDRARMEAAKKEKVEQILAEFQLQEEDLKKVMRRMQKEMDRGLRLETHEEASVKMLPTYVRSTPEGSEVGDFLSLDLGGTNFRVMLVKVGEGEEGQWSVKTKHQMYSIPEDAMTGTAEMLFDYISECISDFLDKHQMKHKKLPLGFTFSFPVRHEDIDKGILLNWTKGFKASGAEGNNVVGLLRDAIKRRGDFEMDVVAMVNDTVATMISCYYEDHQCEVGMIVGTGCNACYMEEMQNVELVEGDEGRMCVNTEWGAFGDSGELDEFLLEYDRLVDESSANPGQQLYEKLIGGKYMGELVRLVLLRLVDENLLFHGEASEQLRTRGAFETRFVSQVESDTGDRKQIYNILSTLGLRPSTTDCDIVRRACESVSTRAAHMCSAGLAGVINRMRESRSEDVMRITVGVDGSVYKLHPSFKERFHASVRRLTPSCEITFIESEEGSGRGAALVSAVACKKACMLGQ
T1 sequence (Q14397 whole entry, looked up): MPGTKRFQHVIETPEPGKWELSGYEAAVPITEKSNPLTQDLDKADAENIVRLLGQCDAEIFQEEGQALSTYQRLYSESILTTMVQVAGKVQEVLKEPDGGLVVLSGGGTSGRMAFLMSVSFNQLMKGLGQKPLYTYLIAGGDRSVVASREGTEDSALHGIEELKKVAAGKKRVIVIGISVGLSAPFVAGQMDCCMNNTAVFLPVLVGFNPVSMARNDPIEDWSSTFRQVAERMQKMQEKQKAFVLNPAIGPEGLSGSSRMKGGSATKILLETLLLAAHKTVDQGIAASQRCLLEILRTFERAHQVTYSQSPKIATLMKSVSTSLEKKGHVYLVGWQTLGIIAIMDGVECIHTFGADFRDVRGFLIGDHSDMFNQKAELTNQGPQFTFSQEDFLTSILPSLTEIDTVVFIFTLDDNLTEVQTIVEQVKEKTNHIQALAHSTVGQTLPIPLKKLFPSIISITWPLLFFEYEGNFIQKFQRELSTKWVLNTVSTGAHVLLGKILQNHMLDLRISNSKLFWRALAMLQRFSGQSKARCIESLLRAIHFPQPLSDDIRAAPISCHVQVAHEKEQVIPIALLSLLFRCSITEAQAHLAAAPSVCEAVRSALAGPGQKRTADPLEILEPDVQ
Procedure, shortened: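 GST-GCK (10 nM) with FLAG-GKRP (10 nM), 5 mM glucose and 0.4 mM ATP in pH 7.6 Hepes; compounds preincubated 20 min with substrate. G6PDH/diaphorase coupling converts resazurin to resorufin, read kinetically (ex 525/em 590 nm) for 30 min.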

[5] = target: T1, Hexokinase-4 (Homo sapiens) + Glucokinase regulatory protein (Homo sapiens); test: qHTS assay for inhibitors of recombinant human GCK-GKRP interaction: ADP-Glo assay (AID 743206); settings: ADP-Glo luminescence, 60 min, 0% = vehicle-only wells with enzyme present; series mostly up to 76.9 µM
Procedure, shortened: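 GST-GCK and FLAG-GKRP (15 nM each in the dispensed mix, with 2 uM S6P) react with 0.4 mM ATP and 5 mM glucose (final) in Hepes pH 7.6 for 60 min at room temperature. ADP is measured by ADP-Glo luminescence.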

[6] = target: T1, Hexokinase-4 (Homo sapiens) + Glucokinase regulatory protein (Homo sapiens); test: qHTS assay for inhibitors of recombinant human GCK-GKRP interaction: HTRF assay (AID 743207); settings: recombinant GCK-GKRP HTRF binding, 60 min; series mostly up to 57.5 µM
Procedure, shortened: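 GST-GCK and FLAG-GKRP (5 nM each) were combined with 2 uM S6P in pH 7.1 Hepes/MgCl2/KCl/DTT buffer, then compound and anti-FLAG XL665/anti-GST K antibodies were added. After 60 min at room temperature, HTRF 665/615 nm emission was read.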

[7] = qHTS assay for measurement of the activity of small molecule inhibitors on Zika virus induced Caspase-3 activity in human iPSC derived neural progenitor cells (hNPCs) (AID 1224857); settings: hNPCs ZIKV-induced caspase-3/7, Caspase-Glo luminescence, 6 h; series mostly up to 45.7 µM; further: nearly all actives have a fitted effect of over 65% in size
Procedure, shortened: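 Zika virus (2 FFU/cell) infection of human iPSC-derived NPCs, 6 h, following 1 h compound preincubation. Read-out: Caspase-Glo 3/7 luminescence.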

[8] = qHTS Assay for Identifying Gametocytocidal Compounds (AID 743244); further: potency means the concentration at half of the fitted maximal effect;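 on max response: actives lower the fluorescent signal which means gametocytes are killed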; settings: P. falciparum 3D7 stage III-V gametocytes, alamarBlue, 72 h; max response: hits give low values
Procedure, shortened: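 Fluorescence at Ex 525/Em 598 nm, recorded 24 h after alamarBlue addition, reports residual metabolic activity of 3D7 gametocytes (stages III–V) following 72 h compound exposure at 37 °C, 5% CO2.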

Structure (SMILES) | outcome [1] | Potency [2] | outcome [3] | Potency [4] | outcome [5] | outcome [6] | Potency [7] | max response [8] [%] | Potency [8]
CCCN1CCc2cccc3c2[C@H]1Cc1ccc(O)c(O)c1-3 | inactive | inactive | inactive | inactive | inactive | inactive | inactive |  | 
CC(C)(C)c1cc(C=C(C#N)C#N)cc(C(C)(C)C)c1O | inactive | inactive | inactive | inactive | inactive | inactive | inactive |  | 
CCn1cnc2c(Nc3cccc(Cl)c3)nc(N[C@@H]3CCCC[C@@H]3N)nc21 | inactive | inactive | inactive | inactive | inactive | inactive | inactive |  | 
Nc1cc2c(ncn2CCOCP(=O)(O)O)c(=O)[nH]1 |  |  |  |  |  |  | inactive |  | 
CCN1C[C@@]2(COC)C3[C@@H](OC)C4[C@H]1C3([C@@H]1C[C@@]3(O)[C@H](OC(=O)c5ccccc5)[C@@H]1[C@]4(OC(C)=O)[C@@H](O)[C@@H]3OC)[C@H](OC)C[C@H]2O |  |  |  |  |  |  | inactive |  | 
C[N+]1(C)CCC(OC(=O)C(c2ccccc2)c2ccccc2)CC1 |  |  |  |  |  |  | inactive |  | 
C[C@@H]1O[C@@H](O[C@H]2C[C@@H](O)[C@]3(CO)[C@@H]4C(CC[C@]3(O)C2)[C@@]2(O)CC[C@H]([C@@H]3COC(=O)C3)[C@@]2(C)C[C@H]4O)[C@H](O)[C@H](O)[C@H]1O (stereo not given in full) | inactive | inactive | inactive | inactive | inactive | inactive | inactive | 22.5 | 
NCC(CP(=O)(O)O)c1ccc(Cl)cc1 (stereo not given) | inactive | inactive | inactive | inactive | inactive | inactive | inactive | 18.6 | 
CC(N)[C@H](O)c1ccc(O)c(O)c1 (stereo not given in full) | inactive | inactive | inactive | inactive | inactive | inactive | inactive | 7.97 | 
Ic1ccccc1CNC1C2CCN(CC2)C1C(c1ccccc1)c1ccccc1 (stereo not given) | inactive | inactive | inactive | inactive | inactive | inactive | inactive |  | 1780 nM (active)
NCCCP(=O)(O)O | inactive | inactive | inactive | inactive | inactive | inactive | inactive | -9.88 | 
NCCc1ccc(S(=O)(=O)F)cc1 | inactive | inactive | inactive | inactive | inactive | inactive | inactive | 22.8 | 
CCCn1c(=O)c2[nH]c(C3CCCC3)nc2n(CCCOC(=O)c2ccc(S(=O)(=O)F)cc2)c1=O | inactive | inactive | inactive | inactive | inactive | inactive | inactive | 11.9 | 
CC(N)Cc1c[nH]c2ccc(OCc3cccs3)cc12 (stereo not given) | inactive | inactive | inactive | inactive | inactive | inactive | inactive |  | 1410 nM (active)
COc1ccc2c(c1)C13CCCCC1C(C2)N(C)CC3 (stereo not given) | inactive | inactive | inactive | inactive | inactive | inactive | inactive | 9.94 | 
Cc1sc2ccccc2c1CC1=NCCN1 | inactive | inactive | inactive | inactive | inactive | inactive | inactive | 25.3 | 
NC(N)=NOCC[C@H](N)C(=O)O | inactive | inactive | inactive | inactive | inactive | inactive | inactive | -9 | 
NC(=O)CI | inactive | inactive | inactive | inactive | inactive | inactive | inactive | 8.04 | 
C[N+]1(C)CCN(c2ccccc2)CC1 | inactive | inactive | inactive | inactive | inactive | inactive | inactive | -6.92 | 
c1ccc2cc(CC3=NCCN3)ccc2c1 | inactive | inactive | inactive | inactive | inactive | inactive | inactive | 5.44 | 
NC(=O)c1ccc(OCC(O)CN2CC=C(c3ccc(F)cc3)CC2)cc1 (stereo not given) | inactive | inactive | inactive | inactive | inactive | inactive | inactive | 10.4 | 
OCc1cnc[nH]1 | inactive | inactive | inactive | inactive | inactive | inactive | inactive | 26.7 | 
Cc1[nH]c2ccc(O)cc2c1CCN | inactive | inactive | inactive | inactive | inactive | inactive | inactive |  | 
NC(CCCCCP(=O)(O)O)C(=O)O (stereo not given) | inactive | inactive | inactive | inactive | inactive | inactive | inactive | -2.34 | 
O=C1CC[C@@]2(O)C3Cc4ccc(O)c5c4C2(CCN3CC2CC2)[C@H]1O5 (stereo not given in full) | inactive | inactive | inactive | inactive | inactive | inactive | inactive | 16.9 | 
